Measurements from PubChem BioAssay (Tox21).
Records with an inconclusive call do not appear. Activity calls are given as the source filed them. Unless noted, the call rests on the fitted dose curve; in most records, active means well fitted curve in the direction sought with a large enough effect in the repeat runs; inconclusive means weak or mixed curves; inactive means no such curve, though single readings can be large; an effect the other way counts as inactive or inconclusive.

What was measured:
[1] = A CellTox Green Cytotoxicity Assay to monitor cytotoxicity in HepG2 cells - 8 hour (AID 1224890); settings: CellTox Green fluorescence; series mostly up to 76.8 µM; further: on the % scale 0 is the no-effect control and ±100 the full control effect; nearly all actives have a fitted effect of over 45% in size
Method in brief: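 Real-time cytotoxicity: fluorescence of a cell-impermeant cyanine dye binding DNA of dead HepG2 cells, measured repeatedly (0–40 h) during compound exposure at 37 C. Cells seeded 600/well with reagent, dosed after 5 h.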

[2] = qHTS assay to identify small molecule antagonists of the estrogen receptor alpha (ER-alpha) signaling pathway using the BG1 cell line in the presence of 0.1 nM 17-beta-estradiol - cell viability counter screen (AID 1259241); settings: VM7Luc4E2 (BG1) viability, CellTiter-Fluor protease, 22 h, 0.1 nM estradiol agonist added; series mostly up to 92.4 µM; further: on the % scale 0 is the no-effect control and ±100 the full control effect; nearly all actives have a fitted effect of over 40% in size
Method in brief: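 Cells were plated and left 24 hr, compounds in DMSO were pinned in, 17beta-estradiol was added to 0.1 nM final, and after 22 hr CellTiter-Fluor reagent was added for 30 min before fluorescence was read.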

[3] = qHTS assay to identify small molecule antagonists of the androgen receptor (AR) signaling pathway using the MDA cell line in the presence of 0.5 nM R1881 - cell viability counter screen (AID 1259242); settings: MDA-kb2 viability, CellTiter-Fluor protease fluorescence, 16 h; series mostly up to 92.4 µM; further: on the % scale 0 is the no-effect control and ±100 the full control effect; nearly all actives have a fitted effect of over 45% in size
Method in brief: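 Live-cell protease activity was measured by CellTiter-Fluor fluorescence after 30 min. Before that, MDA-kb2 MMTV-luciferase cells had 16 hr at 37C without CO2, exposed to test compounds and 0.5 nM R1881 final.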

[4] = qHTS assay to identify small molecule HDAC inhibitors (AID 1259364); settings: HCT-116 HDAC-Glo I/II luminescence, 2 h; series mostly up to 92.4 µM; further: top concentration of the series differs between compounds; on the % scale 0 is the no-effect control and ±100 the full control effect; nearly all actives have a fitted effect of over 45% in size
Method in brief: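 Luminescence read after 30 min room-temperature HDAC-Glo incubation measures cellular class I/II HDAC activity. Compounds were applied for 2 hr at 37 C to HCT-116 wild-type cells seeded the day before.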

[5] = qHTS assay to identify small molecule HDAC inhibitors - cell viability counter screen (AID 1259365); settings: HCT-116 viability, CellTiter-Glo ATP luminescence, 2 h; series mostly up to 92.4 µM; further: on the % scale 0 is the no-effect control and ±100 the full control effect; nearly all actives have a fitted effect of over 50% in size
Method in brief: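 Counter screen in wild-type HCT-116 cells: compounds dissolved in DMSO are pin-transferred onto overnight-plated cells and left 2hr at 37C. ATP-based CellTiter-Glo luminescence then measures viable cells.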

[6] = qHTS assay to identify small molecule agonists of the sonic hedgehog signaling (Shh) pathway - cell viability counter screen (AID 1259366); settings: NIH/3T3 Gli1-Luc viability, CellTiter-Fluor, 24 h; series mostly up to 92.4 µM; further: nearly all actives have a fitted effect of over 50% in size; further: potency means the concentration at half of the fitted maximal effect; on viability change, negative = cytotoxic: on the % scale 0 is the no-effect control and ±100 the full control effect
Method in brief: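 Cells are plated at 2,000 per well and left 4hr at 37C, 5% CO2 before compound addition. After 23hr of treatment, CellTiter-Fluor reagent is added for 1hr at 37C and fluorescence is measured.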

[7] = qHTS assay to identify small molecule antagonists of the sonic hedgehog signaling (Shh) pathway - cell viability counter screen (AID 1259367); settings: NIH/3T3 Gli1-Luc viability, CellTiter-Fluor, 24 h; series mostly up to 42.5 µM; further: on the % scale 0 is the no-effect control and ±100 the full control effect; nearly all actives have a fitted effect of over 55% in size
Method in brief: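 Viability was read by CellTiter-Fluor fluorescence in the same wells, reagent added 23 hr into compound treatment and incubated 1 hr at 37C. The 3T3 Gli1-Luc reporter cells (2,000/well) received conditioned medium after compound and ran 24 hr.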

[8] = qHTS assay to identify small molecule agonists of the sonic hedgehog signaling (Shh) pathway (AID 1259368; calls by dose curve;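 further: NIH/3T3-derived 3T3Gli1-Luc cells carrying a stable Gli1-driven firefly luciferase reporter; on the % scale 0 is the no-effect control and ±100 the full control effect; nearly all actives have a fitted effect of over 15% in size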); settings: NIH/3T3 Gli1-Luc reporter, luciferase, 24 h, active compounds read high; series mostly up to 92.4 µM
Method in brief: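 Luminescence was read after 30 min at room temperature with luciferase reagent. Before that, 3T3Gli1-Luc cells (NIH/3T3 clone, stable Gli1-Luc reporter; 2,000/well) were exposed to compounds for 24 hr at 37C, 5% CO2, compounds being added 4 hr post-plating.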

[9] = qHTS assay to identify small molecule agonists of the androgen receptor (AR) signaling pathway in the presence of an antagonist - cell viability counter screen (AID 1259379); settings: MDA-kb2 viability, CellTiter-Fluor, 16 h; series mostly up to 92.4 µM;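 further: MDA-kb2 human breast cancer cells carrying an MMTV luciferase reporter; on the % scale 0 is the no-effect control and ±100 the full control effect; nearly all actives have a fitted effect of over 25% in size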
Method in brief: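 Cytotoxicity counter-screen run in the same wells as the nilutamide-challenged (3.0 µM final) AR agonist assay in MDA-kb2 cells. Compounds tested at 15 concentrations for 16 h, 37 °C without CO2; CellTiter-Fluor fluorescence read.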

[10] = qHTS assay to identify small molecule agonists of the estrogen receptor beta (ER-beta) signaling pathway - cell viability counter screen (AID 1259380); settings: ER-beta-bla HEK293T viability, CellTiter-Glo luminescence, 16 h; series mostly up to 92.4 µM; further: on the % scale 0 is the no-effect control and ±100 the full control effect; nearly all actives have a fitted effect of over 30% in size
Method in brief: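 Cell viability counter screen: CellTiter-Glo luminescence (30 min, room temperature) measured in the same wells as the beta-lactamase readout, after 16 hr compound exposure at 37C of ER-beta-bla HEK293T cells in 2% charcoal-stripped FBS medium.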

[11] = qHTS assay to identify small molecule antagonists of the estrogen receptor beta (ER-beta) signaling pathway - cell viability counter screen (AID 1259382); settings: ER-beta-UAS-bla HEK293T viability, CellTiter-Glo luminescence, 16 h; series mostly up to 92.4 µM;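 further: HEK293T cells carrying ER-beta-UAS-bla reporter stimulated with estradiol; on the % scale 0 is the no-effect control and ±100 the full control effect; nearly all actives have a fitted effect of over 55% in size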
Method in brief: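 Cytotoxicity was measured in the same wells by CellTiter-Glo luminescence after 30 min at room temperature. Cells were ER-beta-bla HEK293T in charcoal-stripped serum, given compound together with 1 nM E2 and incubated 16 h at 37C.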

[12] = qHTS assay to identify small molecule antagonists of the sonic hedgehog signaling (Shh) pathway (AID 1259369; calls by dose curve; further: on the % scale 0 is the no-effect control and ±100 the full control effect; nearly all actives have a fitted effect of over 45% in size); settings: NIH/3T3 Gli1-Luc reporter, Shh antagonist, luminescence 24 h; series mostly up to 42.5 µM
Method in brief: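 Antagonist mode: compound added to 3T3 Gli1-Luc cells followed by conditioned-medium stimulation, 24 h at 37 C, 5% CO2. Inhibition taken as loss of Gli1-driven luciferase luminescence.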

[13] = biological target: Estrogen receptor beta (Homo sapiens) (UniProt Q92731); assay: qHTS assay to identify small molecule agonists of the estrogen receptor beta (ER-beta) signaling pathway (AID 1259377; active means well fitted activation curve with a large enough effect in the signal ratio in the repeat runs, not every such curve was filed as active; the % refers to the signal ratio; further: on the % scale 0 is the no-effect control and ±100 the full control effect); settings: ER-beta-UAS-bla HEK293T, beta-lactamase FRET ratio, 16 h; series mostly up to 42.5 µM
Estrogen receptor beta (Homo sapiens), sequence (Q92731 whole entry, looked up, the tested form may be a part): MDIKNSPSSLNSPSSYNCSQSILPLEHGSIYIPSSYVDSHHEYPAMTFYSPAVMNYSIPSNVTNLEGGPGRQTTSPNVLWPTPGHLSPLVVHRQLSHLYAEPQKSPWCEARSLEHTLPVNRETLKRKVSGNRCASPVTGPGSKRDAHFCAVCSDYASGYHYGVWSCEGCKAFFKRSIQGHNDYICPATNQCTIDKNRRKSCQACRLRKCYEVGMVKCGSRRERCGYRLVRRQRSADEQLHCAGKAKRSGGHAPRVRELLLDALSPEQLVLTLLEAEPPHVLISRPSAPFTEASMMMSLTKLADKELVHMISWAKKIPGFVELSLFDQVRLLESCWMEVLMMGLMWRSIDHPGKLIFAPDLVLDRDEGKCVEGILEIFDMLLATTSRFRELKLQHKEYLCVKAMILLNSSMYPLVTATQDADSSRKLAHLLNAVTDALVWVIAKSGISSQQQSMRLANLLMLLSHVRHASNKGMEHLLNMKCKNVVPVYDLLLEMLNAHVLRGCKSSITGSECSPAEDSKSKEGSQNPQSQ
Method in brief: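 Agonist mode cell assay in GripTite HEK293T cells expressing an ER-beta fusion that drives beta-lactamase from an Upstream Activator Sequence; 16 hr compound exposure at 37C, then 2 h LiveBLAzer B/G FRET substrate at room temperature, fluorescence read-out.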

[14] = biological target: Estrogen receptor beta (Homo sapiens) (UniProt Q92731); assay: qHTS assay to identify small molecule antagonists of the estrogen receptor beta (ER-beta) signaling pathway (AID 1259378; active means well fitted inhibition curve with a large enough effect in the signal ratio in the repeat runs, not every such curve was filed as active; the % refers to the signal ratio; further: on the % scale 0 is the no-effect control and ±100 the full control effect); settings: ER-beta-UAS-bla HEK293T, beta-lactamase FRET ratio, 16 h; series mostly up to 92.4 µM
Method in brief: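 Antagonist mode: compounds added to beta-lactamase reporter HEK293T ER-beta-UAS cells stimulated with E2 (1nM final), 16 hr at 37C. LiveBLAzer B/G FRET substrate, 2 hours room temperature, fluorescence read-out.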

[15] = qHTS assay to identify small molecule agonists or antagonists of the thyroid stimulating hormone receptor (TSHR) signaling pathway - wild type cell line counter screen (AID 1259384; calls by dose curve; further: on the % scale 0 is the no-effect control and ±100 the full control effect); settings: HEK293 wild type, cAMP HTRF counter-screen, active compounds read high; series mostly up to 92.4 µM
Method in brief: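 Counter screen in untransfected Hek293: compounds (15-point titration, triplicate) plus phosphodiesterase inhibitor Ro20-1724 added after 18 h plating; 30 min RT. Intracellular cAMP via competitive d2/cryptate immunoassay, 1 h incubation.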

[16] = qHTS assay to identify small molecule phospholipidosis (PLD) inducers (AID 1259344; active means well fitted curve in the direction sought with a large enough effect; an effect the other way counts as inactive or inconclusive; further: potency means the concentration at half of the fitted maximal effect); settings: HepG2 phospholipidosis, LipidTOX Red imaging, 24 h; series mostly up to 38.3 µM
Method in brief: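 Phospholipid accumulation was scored by imaging: fixed, Hoechst-counterstained HepG2 cells stained with LipidTOX Red after 24 h compound exposure at 37 C. Read-outs were pit count and pit intensity per well or per cell, with amiodarone and DMSO controls.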

Cn1c(N)c(N=O)c(=O)n(C)c1=O
inactive: Potency [1] | outcome [2] | Potency [3] | Potency [4] | outcome [5] | Potency [6] | Potency [7] | outcome [8] | Potency [9] | Potency [10] | Potency [11]

CCC(C)S (stereo not drawn)
inactive: cytotoxicity increase [1] -0.336% [at 2.72 µM] | activity change, negative = cytotoxicity [2] 5.76% [at 3.27 µM] | viability change, negative = cytotoxic [3] 1.28% [at 3.26 µM] | activity change, negative = inhibition [4] 0.148% [at 3.27 µM] | activity change, negative = cytotoxicity [5] 1.61% [at 3.27 µM] | viability change, negative = cytotoxic [6] 3.35% [at 3.27 µM] | viability change, negative = cytotoxic [7] 3.76% [at 3.27 µM] | activity change, negative = inhibition [12] 17.6% [at 3.27 µM] | activation [13] 0.578% [at 3.32 µM] | activity, negative = inhibition [14] 9.7% [at 3.27 µM] | activity change, negative = cytotoxicity [9] -0.314% [at 3.27 µM] | activity change, negative = cytotoxicity [10] 4.81% [at 3.32 µM] | activity change, negative = cytotoxicity [11] 6.44% [at 3.27 µM] | cAMP activity change [15] 0.879% [at 3.27 µM]

COC(=O)c1ccc(C)cc1C1=NC(C)(C(C)C)C(=O)N1 (stereo not drawn)
inactive: Potency [1] | outcome [2] | Potency [3] | Potency [4] | outcome [5] | Potency [6] | Potency [7] | Potency [12] | outcome [13] | outcome [14] | Potency [9] | Potency [10] | Potency [11]

COc1ccc(CCN(C)CCCC(C#N)(c2cc(OC)c(OC)c(OC)c2)C(C)C)cc1OC (stereo not drawn)
inactive: Potency [1] | Potency [3] | Potency [4] | outcome [5] | outcome [13] | outcome [14] | Potency [9] | Potency [10] | Potency [11] | outcome [15]
active: Potency [16] 5.62 µM | Potency [6] 15 µM

CCOC(=O)CC(C)=O
inactive: Potency [1] | outcome [2] | Potency [3] | Potency [4] | outcome [5] | Potency [6] | Potency [7] | outcome [8] | Potency [12] | Potency [9] | Potency [10] | Potency [11]

COC(C)(C)CCCC(C)CC=O (stereo not drawn)
inactive: Potency [1] | outcome [2] | Potency [3] | outcome [5] | Potency [6] | Potency [7] | outcome [8] | Potency [12] | outcome [13] | outcome [14] | Potency [9] | Potency [10] | Potency [11] | outcome [15]

C[C@H]1C[C@@H](O)CC(C)(C)C1
inactive: Potency [1] | outcome [2] | Potency [3] | Potency [4] | outcome [5] | Potency [7] | Potency [12] | outcome [13] | outcome [14] | Potency [9] | Potency [10] | outcome [15]
